DT40 TDP1 no CPT – qHTS for Inhibitors of human tyrosyl-DNA phosphodiesterase 1 (TDP1): qHTS in cells in absence of CPT; DT40 Tdp1-/- hTDP1 cells, no CPT, ATP luminescence, 48 h; Potency, µM (titrated, usually from 46.2 µM), for inactives: at the top dose activity change, negative = growth inhibition, actives largely listed as inhibitors; 15% of 420,000 active; note: potency is the fitted concentration of half-maximal effect; nearly all actives have a fitted effect of over 55% in size
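Growth of hTDP1-complemented DT40 Tdp1-knockout cells is measured by ATP luminescence after at least 48 hr compound exposure at 37 °C, with DMSO substituting for the 20 nM CPT used in the parallel screen.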
TDP1 cell CPT – qHTS for Inhibitors of human tyrosyl-DNA phosphodiesterase 1 (TDP1): qHTS in cells in presence of CPT | Potency, µM (top dose mostly 46.2 µM), inactives show top-dose activity change, negative = growth inhibition, hits mostly inhibitors | chicken DT40 Tdp1-/-;hTDP1 cells + 20 nM CPT, ATP luminescence, 48 h | 12% of 420,000 active | AID 686979, 2013; note: potency is the fitted concentration of half-maximal effect; nearly all actives have a fitted effect of over 55% in size
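Chicken DT40 Tdp1-/- cells complemented with human TDP1, 400 cells/well, exposed to compounds plus 20 nM camptothecin for at least 48 h at 37 C; viability read as ATP content by CellTiter-Glo luminescence.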
HT1080 IDH1KD tx – qHTS for induction of synthetic lethality in tumor cells producing 2HG: qHTS for the HT-1080-IDH1KD cell line; HT-1080 IDH1 knockdown viability, ATP luminescence, 48 h; Potency, µM (titrated, usually from 46.1 µM), without a hit: at the top dose activity, negative = toxicity, usual class: cytotoxic; 2% of 360,000 active; AID 686971, 2013;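 note: potency is the fitted concentration of half-maximal effect; 0% = DMSO wells and -100% = cell-free medium wells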
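% activity derives from luminescence (CellTiter-Glo), normalised to DMSO and no-cell wells. HT-1080-IDH1KD cells, 750/well, had 48 h compound exposure at 37 °C.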
IL1B secr inh – qHTS for Inhibitors of Inflammasome Signaling: IL-1-beta AlphaLISA Primary Screen; THP-1 LPS/ATP IL-1B secretion, AlphaLISA, 16 h; hits give low values; activity change, % at 57.5 µM; 4.7% of 360,000 active; AID 743279, 2014; in the data active = activity change below about -50%; inconclusive = mostly about -30% to -49%
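Secreted IL-1B measured by AlphaLISA bead assay after 16 h compound exposure of THP-1 cells; compounds (final up to 57.5 uM) added 1 h before LPS (250 ng/mL) and ATP (1.25 mM) stimulation; lower signal means less secretion.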
HT1080NT lethal – qHTS for induction of synthetic lethality in tumor cells producing 2HG: qHTS for the HT-1080-NT fibrosarcoma cell line; HT-1080-NT fibrosarcoma viability, CellTiter-Glo ATP luminescence, 48 h; Potency, µM (doses to about 46.1 µM), for the others: at the top dose activity, negative = less viability, usual class: cytotoxic; 1.6% of 360,000 active; AID 686970, 2013;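 note: NT is the 2HG producing partner of a matched IDH1 knockdown line; potency is the fitted concentration of half-maximal effect; 0% = DMSO-treated cells and -100% = media-only wells without cells; nearly all actives have a fitted effect of over 55% in size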
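Read-out is CellTiter-Glo luminescence after 10 minutes at room temperature, following 48 hours' compound treatment of HT-1080-NT cells (750 cells/well, RPMI, 5% FBS, 37 degrees C).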
ALOX12 inh – Primary qHTS assay for inhibitors of human arachidonate 12S-lipoxygenase (ALOX12): Round 2. purified 12hLO, xylenol orange hydroperoxide absorbance. 1.1% of 580,000 active. AID 1671190, 2021. Polyunsaturated fatty acid lipoxygenase ALOX12 (Homo sapiens), P18054. Potency, µM (doses to about 108 µM), without a hit: at the top dose activity change, negative = inhibition, actives largely listed as inhibitors; note: potency is the fitted concentration of half-maximal effect
Target sequence (P18054 whole entry, looked up): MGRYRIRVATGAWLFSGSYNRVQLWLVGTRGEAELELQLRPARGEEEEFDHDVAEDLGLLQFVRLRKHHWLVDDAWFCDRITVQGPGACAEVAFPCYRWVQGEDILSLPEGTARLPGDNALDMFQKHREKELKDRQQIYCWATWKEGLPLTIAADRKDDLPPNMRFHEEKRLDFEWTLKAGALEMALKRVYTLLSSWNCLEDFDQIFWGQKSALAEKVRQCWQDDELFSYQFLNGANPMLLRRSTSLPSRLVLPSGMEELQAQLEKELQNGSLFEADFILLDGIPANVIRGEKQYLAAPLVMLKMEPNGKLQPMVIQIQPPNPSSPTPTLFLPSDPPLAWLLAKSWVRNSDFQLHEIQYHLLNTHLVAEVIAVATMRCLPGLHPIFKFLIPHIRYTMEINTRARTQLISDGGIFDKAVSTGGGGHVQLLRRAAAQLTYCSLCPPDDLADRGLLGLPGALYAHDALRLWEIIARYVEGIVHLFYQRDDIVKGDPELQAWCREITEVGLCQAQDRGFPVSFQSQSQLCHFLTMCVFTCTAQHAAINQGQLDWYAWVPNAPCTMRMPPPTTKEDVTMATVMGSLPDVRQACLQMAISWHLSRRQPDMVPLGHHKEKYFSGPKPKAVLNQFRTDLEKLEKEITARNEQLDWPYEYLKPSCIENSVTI
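Purified human 12hLO (150 nM final) in 25 mM Hepes, 0.01% Triton X-100, pH 7.0 was preincubated 15 min at room temperature with compound. Then 40 uM arachidonic acid was added, 30 min. Hydroperoxide was read by Fe-XO absorbance ratio 573/405 nm.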
Starred values were filed as active, the others as inactive; ? = inconclusive; . = no result shown; [ ] = dose if it differs, or a comment. The full list was thinned out, with hits kept by preference. Unless noted, calls come from the whole dose curve; as a rule, active = well fitted curve in the direction sought with a large enough effect; inconclusive = small, poorly fitted or top-dose-only effect, or another doubt; inactive = no such curve, though single readings can be large; an effect the other way counts as inactive or inconclusive. Unless noted, % is set by controls: 0 for no effect and ±100 for the full control effect.

SMILES | DT40 TDP1 no CPT | TDP1 cell CPT | HT1080 IDH1KD tx | IL1B secr inh | HT1080NT lethal | ALOX12 inh
Cc1ccc(NC(=O)c2ccc3c(c2)NC(=O)c2ccccc2S3)c(Cl)c1 | 3.3µM* | 3.7µM* | . | . | . | ?
CC(C)(C)NC(=O)c1ccc(Sc2ccccc2)c([N+](=O)[O-])c1 | 8.2µM* | ? | -9% | 5 | -19% | 3%
CC(=O)c1ccc(C(=O)N2CCc3c([nH]c4ccccc34)C2c2cccc(C)n2)s1 (stereo unspecified) | 15µM* | 23µM* | ? | -67* | -21% | -7%
CN1C(=O)c2cccn2CC1CNC(=O)COc1ccccc1 (stereo unspecified) | . | . | . | . | . | 53%
COc1ccc2c(CN3CCN(C(=O)C4COc5ccccc5O4)CC3)cc(=O)oc2c1 (stereo unspecified) | . | . | . | . | . | -6%
CCc1ccc(C2=C(C)C(=NCC(=O)Nc3ccc(C)c(F)c3)NS2(=O)=O)cc1 | . | . | . | . | . | -1%
Cc1ccc(Nc2cc(C)nc3ccccc23)c(C)c1 | 12µM* | 12µM* | ? | -95* | ? | 0%
Cc1cc(C)c2c(=O)n(CC(=O)Nc3ccc(Cl)cc3)sc2n1 | 2.6µM* | 4.1µM* | ? | -9 | -18% | 1.3µM*
C=CCn1c(C)cc(C(=O)COC(=O)c2ccc(N)c([N+](=O)[O-])c2)c1C | 16µM* | 18µM* | -7% | -7 | 1% | 4%
CCCCNC(=O)C(CC)(ONc1ccccc1C(F)(F)F)c1ccccc1 (stereo unspecified) | ? | ? | 0% | ? | -9% | -22%
CCc1noc(-c2cn(C3CCN(C(=O)c4cc(Cl)ccc4OC)CC3)nn2)n1 | . | . | . | . | . | 30%
CC(C)(C)c1csc(NC(=O)c2c(F)c(F)c(F)c(F)c2F)n1 | ? | ? | 11% | -55* | -2% | -18%
CC(C(=O)OCC(=O)c1ccc([N+](=O)[O-])cc1)N1C(=O)C2C3C=CC(C3)C2C1=O (stereo unspecified) | ? | 16µM* | 10% | -56* | 15% | -19%
COc1ccc(C(O)c2nc(-c3cc(F)cc(F)c3)cs2)cc1 (stereo unspecified) | 16µM* | 16µM* | ? | -16 | ? | -29%
Cc1cccc(N2CCN(Cc3ccc(Br)o3)CC2)c1C | -24% | ? | -7% | 81 | 9% | 0.56µM*
COc1ccc(/C=C/C(=O)c2ccc(C#N)cc2)cc1F | . | . | . | . | . | -1%
Cc1ccc(-c2nonc2NC(=O)c2ccccc2)cc1 | . | . | . | . | . | 10%
Cn1cc(CN2C[C@@H](F)[C@@H](OCc3nc4ccc(F)cc4[nH]3)C2)cn1 | . | . | . | . | . | 22%[176 µM]
CCN(C(=O)c1cn(C)c(=O)c2cc(OC)c(OC)cc12)c1ccccc1C | -11% | 8% | 4% | 27 | 1% | -7%
O=C(Cc1cccs1)N/N=C/C(Br)=C/c1ccccc1 | ? | ? | ? | -7 | ? | 19%
CCCCCCn1c(=O)n2n(c1=O)[C@@H]1CN(S(=O)(=O)c3ccc(C)cc3)C[C@]1(O)[C@@H](OC(=O)NC1CCCC1)C2 | ? | ? | -17% | -21 | -1% | ?
CSCCC1NC(=O)N(CC(=O)Nc2c(Cl)cc(Cl)cc2Cl)C1=O (stereo unspecified) | ? | 16µM* | ? | -5 | -3% | ?
COc1ccc(C(=O)c2nc3c(n2O)CCCC3)cc1OC | 12% | 9% | 8% | 16 | 16% | 8.9µM*
C=CCc1ccccc1OCC(=O)N/N=C/c1ccc(OC(C)=O)cc1OC(C)=O | 6.5µM* | 5.8µM* | ? | 57 | -30% | 0%
Cc1cccc(-n2cc(CN3CCN(c4ccccn4)CC3)c(-c3cccc(F)c3)n2)c1 | -3% | ? | -5% | 3 | 0% | -7%
SMILES | DT40 TDP1 no CPT | TDP1 cell CPT | HT1080 IDH1KD tx | IL1B secr inh | HT1080NT lethal | ALOX12 inh
Cc1nn(-c2ccc(F)cc2)c(Cl)c1/C=C1\C(=O)Nc2ccccc21 | 8.2µM* | 6.5µM* | 5.2µM* | 0 | ? | -15%
Brc1ccc(OCc2nnnn2-c2ccccc2)cc1 | ? | 0% | -18% | -69* | -17% | -15%
Cc1ccc(-c2nnn(CC(=O)N3N=C(c4cccs4)CC3c3cccs3)n2)cc1 (stereo unspecified) | . | . | . | . | . | 17%
CNC(=O)c1[nH]cnc1C(=O)N[C@@H](C)C(=O)OCc1ccccc1 | -21% | ? | 0% | 68 | 1% | 2%
O=C(NCC1CC1)c1ccc2nc(-c3ccoc3)c(-c3ccoc3)nc2c1 | 11µM* | ? | . | . | . | .
O=C(CSc1ncn(-c2ccccc2)n1)Nc1nc2c(s1)CCCC2 | ? | ? | -10% | 7 | 1% | 13%
Cn1nc(-c2ccc(Cl)cc2)c2cc(C(=O)N3CCCC3)sc21 | 23µM* | 18µM* | -3% | -16 | -2% | 0%
COCc1cc(C[C@@H]2CC[C@H](O)[C@@H](CNCc3ccc(F)cc3)O2)no1 | . | . | . | . | . | 0%[176 µM]
Cc1ccc(NC(=O)CN(C)C(=O)c2cccnc2Nc2cccc(C(F)(F)F)c2)cc1 | ? | ? | ? | -79* | ? | -24%
O=C(COc1ccc(-c2nnc3n2CCCC3)cc1)Nc1cccc(F)c1 | . | . | . | . | . | -4%
COc1ccc2cc(C(=O)N3CCN(Cc4ccccc4)CC3)c(C)nc2c1 | . | . | . | . | . | 20%
CCCc1ncncc1C(=O)NC1CC(c2nnc(CO)n2C2CC2)C1 (stereo unspecified) | . | . | . | . | . | 77%
Cc1cc(C)cc(-n2c(C)cc(/C=N/NC(=O)CSc3ncccn3)c2C)c1 | ? | 26µM* | ? | 1 | ? | -3%
